# Source: PubChem (National Center for Advancing Translational Sciences (NCATS))
# Only some compounds are listed: those with a hit (about 12% of all), similar ones and a draw of the others.
# L3MBTL1 block – inhibitors of human L3MBTL1. Q9Y468. AlphaScreen L3MBTL1–H3K9me1 peptide binding. Potency, µM (titrated, usually from 57.1 µM), inactives show at the top dose activity, negative = inhibition, actives largely listed as inhibitors. hit rate 0.66% among 230,000; also: % is scaled to controls: 0 for no effect and ±100 for the full control effect; nearly all actives have a fitted effect of over 60% in size
# Target sequence (Q9Y468 whole entry, looked up): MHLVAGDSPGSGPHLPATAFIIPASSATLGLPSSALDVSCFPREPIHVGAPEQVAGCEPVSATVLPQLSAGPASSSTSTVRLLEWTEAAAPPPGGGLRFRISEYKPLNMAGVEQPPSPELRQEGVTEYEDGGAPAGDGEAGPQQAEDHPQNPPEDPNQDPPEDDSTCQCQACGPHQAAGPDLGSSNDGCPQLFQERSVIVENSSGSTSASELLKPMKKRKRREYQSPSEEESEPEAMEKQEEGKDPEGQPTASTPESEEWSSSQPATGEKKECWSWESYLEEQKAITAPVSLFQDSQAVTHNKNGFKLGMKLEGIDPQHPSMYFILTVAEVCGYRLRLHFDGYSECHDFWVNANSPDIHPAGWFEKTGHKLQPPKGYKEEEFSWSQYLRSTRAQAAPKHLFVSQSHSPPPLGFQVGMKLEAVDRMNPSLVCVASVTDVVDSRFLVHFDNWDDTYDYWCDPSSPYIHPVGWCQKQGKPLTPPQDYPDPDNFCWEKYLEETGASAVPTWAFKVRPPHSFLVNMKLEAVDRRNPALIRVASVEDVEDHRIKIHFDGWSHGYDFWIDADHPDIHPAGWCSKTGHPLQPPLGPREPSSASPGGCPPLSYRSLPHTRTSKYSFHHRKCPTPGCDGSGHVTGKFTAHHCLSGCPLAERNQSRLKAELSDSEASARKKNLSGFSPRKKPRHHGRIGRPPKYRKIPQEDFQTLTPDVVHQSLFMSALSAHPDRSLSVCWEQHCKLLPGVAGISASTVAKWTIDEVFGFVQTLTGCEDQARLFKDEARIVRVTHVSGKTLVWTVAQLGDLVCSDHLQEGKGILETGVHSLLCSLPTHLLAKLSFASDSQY
#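 AlphaScreen proximity signal between nickel-chelate acceptor and streptavidin donor beads (final 10 ug/mL) reports binding of 50 nM L3MBTL1 to 75 nM biotin-H3 K9me1 peptide; complex incubated with compounds 30 min at room temperature; cefsulodin titration as control.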
# JMJD2A Tudor inh – JMJD2A Tudor domain (human) inhibition; AlphaScreen JMJD2A-Tudor / H3K4me3 peptide binding; Potency, µM (series often up to 114 µM), for inactives: at the highest dose activity change, negative = inhibition, most hits filed as inhibitors; hit rate 4.4% among 390,000; AID 504339; also: % is scaled to controls: 0 for no effect and ±100 for the full control effect; nearly all actives have a fitted effect of over 50% in size
# HP1b binding inh – blocks HP1-beta chromodomain binding to methylated histone tails. AlphaScreen HP1-beta / biotin-H3K9me3 peptide binding. Potency, µM (doses to about 114 µM), without a hit: at the top dose activity change, negative = inhibition, usual class: inhibitors. hit rate 0.56% among 390,000. AID 540317; also: nearly all actives have a fitted effect of over 70% in size
#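 AlphaScreen: HP1-beta (50 nM) preformed 30 min with biotin-H3(1-18)K9me3 peptide (50 nM) in PBS pH 7.4, 0.01% Tween-20. Compound added for 30 min at RT, then streptavidin donor/nickel chelate acceptor beads (10 ug/mL) for 30 min.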
# Sfp inh – inhibitors of Bacillus subtilis Sfp phosphopantetheinyl transferase; Potency, µM, for the others: largest response in the series, negative = inhibition, most hits filed as inhibitors; Biochemical Sfp PPTase activity, qHTS; Q9F4F7; AID 1490; hit rate 3.5% among 310,000;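 also: the enzyme is Sfp with the accession as filed and its product quenches rhodamine fluorescence; 0% = enzyme reaction without inhibitor and -100% = no enzyme wells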
#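 Fluorescence-quenching assay with 15 nM Sfp, 5 uM rhodamine-CoA and 12.5 uM BHQ-2-labelled ybbR peptide in pH 7.6 Hepes/MgCl2 buffer. Enzyme was pre-incubated with compound for 15 min at room temperature. Rate was taken from the 30-min fluorescence change (525/598 nm).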
# BAZ2B inh – BAZ2B (human) inhibition; AlphaScreen BAZ2B-H3K14Ac peptide displacement; Q9UIF8; hit rate 4.4% among 360,000; Potency, µM (highest dose often 114 µM), without a hit: at the top dose activity change, negative = inhibition, actives largely listed as inhibitors; also: % is scaled to controls: 0 for no effect and ±100 for the full control effect; nearly all actives have a fitted effect of over 60% in size
#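 Compounds, titrated to a top concentration of 110 uM, were incubated 30 min at room temperature with preformed BAZ2B/acetyl-K14 H3 peptide complex (50 nM each). Proximity signal was measured by AlphaScreen after 20 min with beads.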
# G9a inh – G9a (human) methyltransferase inhibition | Q96KQ7 | G9a H3K9 monomethylation, AlphaScreen, 2 h | Potency, µM (titrated, usually from 102 µM), for the others: at the highest dose activity, negative = inhibition, usual class: inhibitors | hit rate 8.8% among 350,000 | AID 504332; also: % is scaled to controls: 0 for no effect and ±100 for the full control effect; nearly all actives have a fitted effect of over 75% in size
#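 Quantitative HTS format: methyltransferase activity on a biotin-tagged H3K9 peptide is measured by AlphaScreen, using a rabbit anti-monomethyl-H3K9 antibody with streptavidin donor and anti-IgG acceptor beads. Final levels are 20 nM enzyme, 500 nM peptide, 20 uM SAM; 2 h RT.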
# Starred values were filed as active, the others as inactive; ? = inconclusive; . = not tested or not shown; [ ] = dose if it differs, or a comment. Calls follow the shape of the dose curve; as a rule, active = well fitted curve in the direction sought with a large enough effect; inconclusive = small, poorly fitted or top-dose-only effect, or another doubt; inactive = no such curve, though single readings can be large; an effect the other way counts as inactive or inconclusive. Potency is read from the fitted curve at half-maximal effect.
SMILES,L3MBTL1 block,JMJD2A Tudor inh,HP1b binding inh,Sfp inh,BAZ2B inh,G9a inh
COc1ccccc1N1CCN(C(=O)c2cc3c(=O)n(C)c4ccccc4c3s2)CC1,.,2%,16%,.,.,9%[59 µM]
Clc1cccc(-c2ccc(CNCc3ccccn3)o2)c1,22µM*,56µM*,-16%,79µM*,22µM*,20µM*
Fc1cccc(CSc2ccc(-c3ccco3)nn2)c1,-17%,-12%,32%,16µM*,-36%,?
COc1cc(Nc2nc(SCc3cccc(Cl)c3)nc3ccccc23)cc(OC)c1,.,9%,68%,.,10%,36%[59 µM]
CC12C=C(/C=C/CCc3ccco3)C(C)(C1)[C@H](CCc1ccco1)CC2=O (stereo partly drawn),.,.,.,-13%,.,.
O=C(N/N=C/c1c(O)ccc2ccccc12)c1cccnc1,.,50µM*,49%,4%,-12%,22%
Cc1cc(C)c2c(N)c3ccccc3nc2n1,4%,2%,32%,6%,2%,50µM*
CSCC[C@H](N)C(=O)N[C@@H](CCCN=C(N)N)C(=O)N[C@@H](Cc1ccccc1)C(=O)N[C@@H](Cc1ccccc1)C(=O)N[C@H](C(=O)O)C(C)C,.,.,.,6%,.,.
COc1ccc(/C=C2\SC(=N)N(c3nccs3)C2=O)cc1OC,15%,?,9%,14%,0%,-17%
COc1cccc(/C=C/C(=O)OCC(=O)c2ccccc2)c1OC,21%,24%,101%,.,.,.
Cc1ccc(C(=O)c2ccc(C)cc2)cc1,35%,53%,97%,1%,82%,54%
CCOC(=O)c1cc2c(=O)n3ccccc3nc2n(Cc2ccco2)c1=NC(=O)c1ccc(OC)cc1OC,-27%,?,8%,45µM*,?,-34%
CCOc1ccc(NC(=O)CCNS(=O)(=O)c2ccc3c(c2)CC(C)N3C(C)=O)cc1 (stereo not drawn),.,25µM*,15%,14%,-14%,9%[59 µM]
Cc1ccc(NC(=O)CSc2nnc(C)c(=O)[nH]2)cc1,.,-9%,56%,.,-23%,4%[59 µM]
CN(C(=S)NC(=O)c1ccc(Cl)cc1)C1CCCCC1,.,-33%,-22%,50µM*,45µM*,8.9µM*
CCOC(=O)C1=C2NC(=O)c3ccccc3N2C(=O)C1,.,?,?,-22%,-28%,7.9µM*
CCOC(=O)c1sc(N)c(C(N)=O)c1C,7%,-20%,-13%,32µM*,.,40µM*
CCC1CCc2c(sc(N)c2C(N)=O)C1 (stereo not drawn),.,?,-17%,.,.,.
CCN1CCN(C(=O)NC2CCCCC2)CC1,-6%,28µM*,?,-18%,?,.
CC(=O)c1cccc(S(=O)(=O)Nc2cccnc2)c1,.,-9%,13%,11%,-37%,45µM*
COCCNc1ncnc2ccc(-c3ccoc3)cc12,.,.,.,1%,.,10%[0.501 µM]
Cc1ccc(S(=O)(=O)Nc2ccccc2C(=O)OC(C)C(=O)Nc2ccc3ccccc3c2)cc1[N+](=O)[O-] (stereo not drawn),-7%,-30%,-1%,2%,-38%,50µM*
O=C(NCC(c1ccc(F)cc1)N1CCOCC1)c1ccc(Br)o1 (stereo not drawn),-5%,-20%,20%,18%,?,50µM*
Cc1ccc2[nH]c(=O)c(C(c3nnnn3C(C)(C)C)N(Cc3ccco3)CC3CCCO3)cc2c1 (stereo not drawn),8%,-26%,14%,?,11%,-36%
Cn1cccc1Cc1nnc(SCC(=O)NCC2CCCO2)n1-c1ccc(F)cc1 (stereo not drawn),-8%,0%,21%,-2%,-6%,35µM*
CCOC(=O)c1[nH]c(C)c(CCC(=O)Nc2cc(Cl)c(OC)cc2OC)c1C,.,-35%,0%[57 µM],.,-11%,-27%[59 µM]
COc1ccc(CC(=O)N2CCN(C(=O)Cc3ccc(OC)cc3)CC2)cc1,4%,?,-14%,26%,9%,27%[59 µM]
